In the library only some 13% were active in any assay of this set; here they are far more common.
USP10 block = inhibitors of human USP10 deubiquitinase. Q14694. purified USP10, Ub-rhodamine fluorescence, 60 min. inhibition, % at 20 µM. 1.1% of 47,000 active. AID 1645856
USP28 inh = inhibitors of human USP28 deubiquitinase; 3% of 47,000 active; purified USP28, Ub-rhodamine cleavage fluorescence, 30 min; inhibition, % at 25 µM; Q96RU2; AID 1645857
OTUD3 block = human OTUD3 deubiquitinase inhibition | purified OTUD3, Ub-rhodamine fluorescence, 2 h | inhibition, % at 25 µM | 0.7% of 47,000 active | AID 1645858
USP30 block = inhibitors of human USP30 deubiquitinase; Q70CQ3; purified USP30, Ub-rhodamine cleavage fluorescence; inhibition, % at 25 µM; 5.3% of 47,000 active
USP8 block = blocks human USP8 ubiquitin-rhodamine cleavage | P40818 | purified USP8, Ub-rhodamine cleavage fluorescence, 30 min | inhibition, % at 20 µM | 4.2% of 47,000 active
USP17 inh = blocks human USP17 ubiquitin-rhodamine cleavage; purified USP17, Ub-rhodamine cleavage fluorescence, 3 h; inhibition, % at 50 µM; 6.5% of 47,000 active; AID 1645855
* hit, by the source's call. No stated cut-off is given here; in the data, active means inhibition above about 30%; inactive means the rest.

`Clc1ncc(CN2CCc3ccccc3C2)s1` gave USP10 block 2, USP28 inh 38*, OTUD3 block 3, USP30 block 0, USP8 block 35* and USP17 inh 12.
Screening CCC(C(=O)Nc1cccc(OC)c1)n1c(=O)[nH]c2ccccc2c1=O (centres undefined) returned USP10 block 1, USP28 inh -2, OTUD3 block -1, USP30 block 1, USP8 block 5 and USP17 inh -2.
COc1ccc(CNCc2cc3c(C)nn(-c4ccccc4)c3[nH]c2=O)cc1 was read as USP10 block 4, USP28 inh 11, OTUD3 block 5, USP30 block -17 and USP8 block 64*.
For O=C(NC1CC1)c1ccc2c(=O)n(-c3ccc(F)cc3)cnc2c1 the results were USP10 block -1, USP28 inh -20, OTUD3 block -2, USP30 block -10, USP8 block 62* and USP17 inh 20.
Screening CC1=C(C(=O)Nc2ccccc2C)C(c2cccc(OCc3ccccc3)c2)n2ncnc2N1 (centres undefined) returned USP10 block 4, USP28 inh 13, OTUD3 block 19, USP30 block 21, USP8 block -22 and USP17 inh 2.
For CSc1cccc(NC(=O)COc2cccc3ccccc23)c1 the results were USP10 block 26, USP28 inh 35*, OTUD3 block 14, USP30 block 78*, USP8 block 43* and USP17 inh 41*.
For COc1ccc(-c2cc(-c3nnc4n3CCCCC4)n(-c3ccccc3)n2)cc1 the results were USP10 block 3, USP28 inh 60*, OTUD3 block 8, USP30 block 28, USP8 block 16 and USP17 inh 15.
O=C(COc1ccc(F)cc1Cl)NCCCn1ccc2ccccc21 was read as USP10 block 1, USP28 inh 12, OTUD3 block 14, USP30 block 19, USP8 block 12 and USP17 inh 11.
COc1ccc(NCc2nnc(SCC(=O)Nc3cccc4ccccc34)n2C)cc1 was read as USP10 block 5, USP28 inh 6, OTUD3 block 5, USP30 block 19, USP8 block 45* and USP17 inh 20.
CN1CC[C@@]2(C(=O)N3CCOCC3)CCN(C(=O)c3cccc(Cl)c3)CC[C@@H]12 was read as USP10 block 1, USP28 inh 11, OTUD3 block 16, USP30 block 19, USP8 block -110 and USP17 inh -14.
Cc1occc1C(=O)N1CCC2(CC1)CCN(c1cccnc1)C2=O was read as USP10 block 0, USP28 inh 5, OTUD3 block 9, USP30 block -15, USP8 block -163 and USP17 inh -23.
`CCn1c(=O)c2ccccc2n(Cc2nc(-c3ccccc3)no2)c1=O` gave USP10 block 4, USP28 inh 5, OTUD3 block 2, USP30 block 5, USP8 block 0 and USP17 inh 8.
Screening CC(=O)c1ccc(NC(=O)/C(=C/c2ccco2)n2nnnc2-c2ccccc2)cc1 returned USP10 block 0, USP28 inh 12, OTUD3 block 2, USP30 block -128, USP8 block 62* and USP17 inh 51*.
Screening COCCn1ccc2nc(C)c(C(=O)Nc3ccc4c(c3)OCO4)cc2c1=O returned USP10 block -2, USP28 inh 1, OTUD3 block 0, USP30 block -17, USP8 block 75* and USP17 inh 29.
O=C(c1cn(-c2cccc(F)c2)nn1)N1CCc2ccccc2C1 was read as USP10 block 2, USP28 inh 1, OTUD3 block 7, USP30 block 11, USP8 block 1 and USP17 inh 55*.
O=C(CCSc1nnnn1-c1ccccc1)Nc1cc(C(F)(F)F)ccc1Cl was read as USP10 block 16, USP28 inh 1, OTUD3 block -7, USP30 block 8, USP8 block 28 and USP17 inh 40*.
For O=C(c1cccc2c1C(=O)N(C1CCCCC1)C2)N1CCN(c2ccccn2)CC1 the results were USP10 block -3, USP28 inh -8, OTUD3 block -11, USP30 block -46, USP8 block -8 and USP17 inh -23.
`CCOc1ccc2c(c1)c(=O)c(C(=O)c1ccccc1)cn2CC(=O)Nc1ccc2c(c1)OCCO2` gave USP10 block 53*, USP28 inh 15, OTUD3 block 12, USP30 block 69*, USP8 block 95* and USP17 inh 0.
`CCOC(=O)CC(NC(=O)CCc1c(C)nc2c(c1C)c(=O)n(C)c(=O)n2C)c1ccc(C)cc1` (centres undefined) gave USP10 block -5, USP28 inh 4, OTUD3 block 2, USP30 block 31*, USP8 block 3 and USP17 inh 14.
Cc1c(C)n(-c2ccccc2)c2ncn(CC(=O)N(C)Cc3ccccc3)c(=O)c12 was read as USP10 block -4, USP28 inh -3, OTUD3 block 4, USP30 block -2, USP8 block -14 and USP17 inh 53*.
For COc1cccc(CNC(=O)c2snc(-c3ccncc3)c2N)c1 the results were USP10 block 2, USP28 inh -11, OTUD3 block -5, USP30 block -31, USP8 block -222 and USP17 inh -55.
Screening CCOc1ccc(CNC(=O)CSc2ncnc3c2sc2cccc(F)c23)cc1 returned USP10 block -9, USP28 inh -93, OTUD3 block -53, USP30 block -374, USP8 block -6 and USP17 inh -126.
Cc1cc2nc(N3CCc4ccccc4C3)c3ccccc3n2n1 was read as USP10 block 3, USP28 inh 1, OTUD3 block -70, USP30 block -141, USP8 block 26 and USP17 inh -96.
For C=C1C(=O)O[C@H]2C[C@@H](C)[C@@H]3[C@@H](OC(C)=O)C[C@@H](O)[C@@]3(C)[C@@H](OC(C)=O)[C@H]12 the results were USP10 block 3, USP28 inh -4, OTUD3 block -1, USP30 block 20, USP8 block 6 and USP17 inh 1.
For Cc1ccc(CNC(=O)c2nccnc2NC(=O)c2ccc(C)cc2)cc1 the results were USP10 block 7, USP28 inh 2, OTUD3 block 5, USP30 block 17, USP8 block 5 and USP17 inh 18.
Screening Cc1ccc(S(=O)(=O)N2C(=O)CCC2C(=O)N2CCC(C)CC2)cc1 (centres undefined) returned USP10 block 2, USP28 inh 4, OTUD3 block 11, USP30 block 17, USP8 block 8 and USP17 inh 5.

Screening results (PubChem)
